From PubChem BioAssay come the findings set out here.

Several values for one entry are separate records, joined by “and”; a condition that tells them apart may be missing. Equal values may be shown once. Results filed as inconclusive are left out. For part of these data: Results with a measured potency or affinity are listed apart. Activity calls are given as the source filed them. Unless noted, no rule for the calls is given here.

The target in test [1] is 6-phosphogluconate dehydrogenase, decarboxylating (Homo sapiens) (UniProt P52209). Description: inhibition of human phosphogluconate dehydrogenase – biochemical, recombinant enzyme, NADPH absorbance, primary screen (AID 1159550;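 active = at least 20% inhibition of 6-phosphogluconate dehydrogenase activity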). As to conditions: recombinant 6PGD, NADPH absorbance 341 nm; at 10 µM; stronger effect = higher value.
A short description of test [2]: EMT-state selective cytotoxicity in co-culture – imaging, PC-3E GFP, TEM4-18 mCherry, primary screen (AID 1345086;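 active = compounds killing one labelled cell type while sparing the other, by normalised counts and ratio limits, not self-fluorescent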;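 as to all read-outs here: cells exposed to compound for 72 h before imaging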;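 as to red/green cell ratio (normalised): normalised mesenchymal count divided by normalised epithelial count so high means epithelial killing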). Conditions: PC-3E GFP / TEM4-18 mCherry co-culture, imaging cell counts, at 1 µM; for red/green cell ratio (normalised): actives lie on both sides.
The subject of test [3] is Aerobactin synthetase IucA (Klebsiella pneumoniae hvKP1). The test can be described thus: IucA enzyme inhibition, primary screen, biochemical, Spectrum library (AID 1346200).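 Also: 100% = wells without compound and 0% = wells lacking enzyme.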 As to conditions: malachite green pyrophosphate, A620, at 8 µM, stronger effect = lower value.
In test [4] the target is ATP-dependent translocase ABCB1 (Homo sapiens) (UniProt P08183). The test can be described thus: P-glycoprotein substrate transport blockade – cell-based (AID 377; in the data active = fluorescence slope change above about 50%). Conditions: MDR1-expressing cells, fluorescent substrate accumulation slope; stronger effect = higher value; concentration not given here.
Test [5] is described as follows: blockers of polyQ-driven CASP3 activation – cell-based (AID 1583). As to conditions: polyglutamine-induced caspase-3 activation, cell assay; stronger effect = higher value;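 tested at 10 µM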.
The nature of test [6]: yeast 75Q aggregation reduction – 75Q-TubU reporter (AID 1593). As to conditions: Yeast 75Q polyglutamine aggregation reporter.
Test [7] in a line: restoration of touch response, mutant HTT neurons – whole organism, C. elegans mechanosensory neurons, N-terminal huntingtin (AID 1599). Conditions: C. elegans polyQ-huntingtin mechanosensory neurons, stronger effect = higher value.
A short description of test [8]: blockers of cytochrome c efflux from mitochondria – biochemical, purified mitochondria (AID 1603).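 Also: mouse liver mitochondria challenged with calcium chloride; signal normalized to the plate average as 100%.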 Conditions: stronger effect = lower value.
Test [9] can be described thus: polyglutamine aggregate formation blockers (AID 1604). Conditions: polyglutamine-induced protein aggregation inhibition assay; stronger effect = higher value; tested at 2.5 µM.
The nature of test [10]: glutamate transport activators, MN-1 cells, MN-1 cell line (AID 1612).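 Also: tested at 1 µM final; 0% = mean of DMSO vehicle wells on each plate; positive means more glutamate uptake than control and negative means less.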 As to conditions: MN-1 motor neuron cells, stronger effect = higher value.
Test [11] in a line: GFP-Q80 aggregate reduction, neuronal-like cells, cell-based, NGF-treated PC12, GFPQ80 (AID 1614).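 Also: lower means fewer inclusions and 0 means no inclusions at all.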 As to conditions: PC12 NGF-treated GFP-polyQ80 inclusion reduction.
A short description of test [12]: 75Q-TubH aggregate inhibition, S. cerevisiae, yeast (AID 1616). Conditions: S. cerevisiae 75Q-TubH polyglutamine aggregation suppression; stronger effect = higher value.
Test [13] is described as follows: compounds altering viability of human ES cells (AID 493140).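 Also: cells exposed to compounds for four days before counting.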 As to conditions: human embryonic stem cell survival screen; stronger effect = higher value.
A short description of test [14]: P. berghei load reduction in hepatocytes – cell-based, HepG2, luciferase luminescence, HepG2 viability, primary screen (AID 624349; in the data active = parasite load remaining mostly below about 12%, no sharp cut-off; inactive = mostly above about 10%;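 also: 100% = mean of DMSO negative control wells on the same plate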). Conditions: P. berghei liver stage in HepG2, luciferase luminescence, concentration not given here; parasite load remaining: stronger effect = lower value; viability: measured here: HepG2 viability without parasites.
A short description of test [15]: viability loss with induced miR-34 in A549 – imaging, A549 dox-inducible miR-34, nuclei and caspase counts, primary screen (AID 1347080;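 active = compounds whose cell count with miR-34 switched on is under 0.7 times the count with it off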). As to conditions: A549 miR-34 inducible, Hoechst nuclei count, 48 h.
A short description of test [16]: MELAS cybrid and Rieske KO viability enhancers – cell-based, MELAS cybrids, Rieske KO mouse fibroblasts, CellTiter-Glo, primary screen (AID 1508586;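 active = mean z-score across replicates of 1.96 or higher in either the MELAS or the Rieske mutant cell line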;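 also: z relative to plate mean and SD of compound and empty wells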). As to conditions: low glucose. For orientation: ATP-based viability assays read luminescence as a measure of living cells.
Test [17] concerns the target Mitogen-activated protein kinase 7 (Homo sapiens) (UniProt Q13164). The test can be described thus: Gal4-ERK5 driven luciferase induction – cell-based, HTS, primary screen (AID 1508626;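 active = luciferase signal above three times the same-plate solvent-only control wells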;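 also: luciferase driven by Gal4-ERK5 fusion binding five Gal4 sites before minimal TATA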). Conditions: HeLa Gal4-ERK5 transactivation, 18 h, at 5 µM, stronger effect = higher value.
Test [18] concerns Aerobactin synthetase IucA (Klebsiella pneumoniae, hypervirulent). The test can be described thus: biochemical IucA inhibition screen of LOPAC library by absorbance (AID 1346212).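 Also: 100% = no compound wells and 0% = no enzyme wells.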 Conditions: IucA enzyme assay, absorbance (OD) readout; stronger effect = lower value;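 tested at 8 µM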.
Test [19] in a line: galactose survival enhancers in mitochondrial complex I cybrids – cell-based, galactose medium, ATP luminescence, primary screen (AID 1645843;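 active = z-score of at least 1.8 in each of two replicates, scored against plate mean and spread of sample wells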;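 also: positive z means more ATP and so rescue of galactose-driven cybrid death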). As to conditions: complex I mutant cybrid cells, 72 h, stronger effect = higher value.
The mark [20] stands for this setting: measured here: epithelial PC-3E GFP cell survival.
Setting [21] is: measured here: mesenchymal TEM4-18 mCherry cell survival.
[22] abbreviates: measured here: relative caspase fold change +Dox/-Dox.
[23] abbreviates: measured here: total cells with miR-34 induction, stronger effect = lower value.
The mark [24] stands for this setting: measured here: total cells without miR-34 induction.

Sequence of 6-phosphogluconate dehydrogenase, decarboxylating (Homo sapiens) (P52209 whole entry, looked up): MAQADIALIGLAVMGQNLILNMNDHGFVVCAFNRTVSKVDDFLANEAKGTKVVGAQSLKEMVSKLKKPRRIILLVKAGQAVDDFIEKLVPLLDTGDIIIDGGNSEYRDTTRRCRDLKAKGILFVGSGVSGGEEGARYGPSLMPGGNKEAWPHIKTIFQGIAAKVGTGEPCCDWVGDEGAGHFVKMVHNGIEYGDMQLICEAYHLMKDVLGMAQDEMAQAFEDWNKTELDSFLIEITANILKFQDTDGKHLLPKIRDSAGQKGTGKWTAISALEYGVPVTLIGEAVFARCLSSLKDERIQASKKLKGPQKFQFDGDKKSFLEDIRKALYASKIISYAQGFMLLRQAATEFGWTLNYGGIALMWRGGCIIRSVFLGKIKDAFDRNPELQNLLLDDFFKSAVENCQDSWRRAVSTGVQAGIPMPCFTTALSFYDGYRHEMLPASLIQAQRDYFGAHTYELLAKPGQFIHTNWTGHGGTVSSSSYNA
Sequence of Mitogen-activated protein kinase 7 (Homo sapiens) (Q13164 whole entry, looked up, the tested form may be a part): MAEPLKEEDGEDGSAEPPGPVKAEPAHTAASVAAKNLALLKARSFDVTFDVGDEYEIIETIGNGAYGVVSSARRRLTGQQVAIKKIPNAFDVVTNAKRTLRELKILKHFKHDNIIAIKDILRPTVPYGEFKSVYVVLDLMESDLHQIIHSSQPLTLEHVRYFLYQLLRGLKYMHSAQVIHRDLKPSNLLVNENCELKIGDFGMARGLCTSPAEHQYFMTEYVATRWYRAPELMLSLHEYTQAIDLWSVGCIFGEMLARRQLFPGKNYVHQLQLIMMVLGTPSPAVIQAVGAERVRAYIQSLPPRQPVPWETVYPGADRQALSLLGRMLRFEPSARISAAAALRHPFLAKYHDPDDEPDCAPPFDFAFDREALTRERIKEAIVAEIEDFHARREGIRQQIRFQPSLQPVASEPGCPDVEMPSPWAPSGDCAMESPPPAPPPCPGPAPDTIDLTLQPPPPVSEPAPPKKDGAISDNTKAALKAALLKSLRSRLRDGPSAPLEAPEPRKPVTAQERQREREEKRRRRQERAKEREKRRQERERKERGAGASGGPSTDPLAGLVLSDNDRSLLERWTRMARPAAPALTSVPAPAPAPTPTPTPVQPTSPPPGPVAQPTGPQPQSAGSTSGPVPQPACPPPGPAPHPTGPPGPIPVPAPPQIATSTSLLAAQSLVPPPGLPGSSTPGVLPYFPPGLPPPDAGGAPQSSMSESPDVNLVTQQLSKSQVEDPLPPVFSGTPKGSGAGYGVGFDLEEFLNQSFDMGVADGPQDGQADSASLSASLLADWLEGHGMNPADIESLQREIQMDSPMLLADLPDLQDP
Sequence of ATP-dependent translocase ABCB1 (Homo sapiens) (P08183 whole entry, looked up): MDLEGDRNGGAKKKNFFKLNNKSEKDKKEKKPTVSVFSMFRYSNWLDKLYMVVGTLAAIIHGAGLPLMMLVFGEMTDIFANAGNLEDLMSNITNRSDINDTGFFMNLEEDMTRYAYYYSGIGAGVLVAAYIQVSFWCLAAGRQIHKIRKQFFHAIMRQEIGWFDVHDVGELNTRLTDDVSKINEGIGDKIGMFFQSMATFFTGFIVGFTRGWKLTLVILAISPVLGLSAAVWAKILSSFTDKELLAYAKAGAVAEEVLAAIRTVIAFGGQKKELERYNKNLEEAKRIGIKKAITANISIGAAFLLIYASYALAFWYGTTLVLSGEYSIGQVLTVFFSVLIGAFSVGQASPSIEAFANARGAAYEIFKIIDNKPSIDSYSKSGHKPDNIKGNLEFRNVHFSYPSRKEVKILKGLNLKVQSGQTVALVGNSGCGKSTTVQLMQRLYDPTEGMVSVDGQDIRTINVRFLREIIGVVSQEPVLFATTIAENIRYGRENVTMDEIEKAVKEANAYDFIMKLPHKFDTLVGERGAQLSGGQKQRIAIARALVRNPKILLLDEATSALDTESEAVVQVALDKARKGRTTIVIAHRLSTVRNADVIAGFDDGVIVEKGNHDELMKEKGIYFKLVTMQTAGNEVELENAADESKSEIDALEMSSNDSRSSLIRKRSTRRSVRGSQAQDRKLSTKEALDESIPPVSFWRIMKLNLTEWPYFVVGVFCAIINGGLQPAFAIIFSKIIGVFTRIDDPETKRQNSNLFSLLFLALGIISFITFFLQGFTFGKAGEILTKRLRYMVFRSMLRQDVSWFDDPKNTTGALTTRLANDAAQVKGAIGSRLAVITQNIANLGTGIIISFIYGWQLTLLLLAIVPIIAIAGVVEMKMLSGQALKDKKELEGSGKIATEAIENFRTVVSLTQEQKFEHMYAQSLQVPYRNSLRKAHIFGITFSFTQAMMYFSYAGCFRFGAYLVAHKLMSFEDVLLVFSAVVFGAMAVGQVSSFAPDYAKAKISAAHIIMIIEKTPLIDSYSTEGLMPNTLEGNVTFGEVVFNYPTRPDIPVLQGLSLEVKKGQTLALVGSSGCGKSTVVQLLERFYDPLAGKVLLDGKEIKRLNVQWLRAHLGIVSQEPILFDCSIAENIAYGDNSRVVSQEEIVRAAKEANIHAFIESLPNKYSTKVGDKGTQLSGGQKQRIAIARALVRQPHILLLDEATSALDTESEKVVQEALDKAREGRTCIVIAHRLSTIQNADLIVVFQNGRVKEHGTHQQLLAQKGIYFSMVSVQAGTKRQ

What is called inhibition is the relative decrease from the control value, in per cent. As to `O=C(O)CCC1NCC2CC1CN1CCCCC21` (configuration not stated), in test [1], the inhibition is 1.87% (inactive). For the same compound, the red/green cell ratio (normalised) in test [2] (counts scaled to control wells, 1 = unselective) was 1.12 (inactive). Besides, the normalised cell number turned out to be 0.9 in test [2] (setting [20]) and 1.01 in test [2] (setting [21]). For the same compound, the activity remaining in test [3] is 120% (inactive).
In general, viability refers to a read-out of living cells in per cent, often relative to untreated cells. `CC[N+]1(C)CCCC(OC(=O)C(O)(c2ccccc2)c2ccccc2)C1` (configuration not stated): in test [4], the fluorescence slope change is 17.6% (inactive). The inhibition in [5] was -29.9%; in test [1], -2.23% (inactive). In [6], the score stood at 1.45. Moreover, in test [7], the rescue above control was -4.25. In [8], the cytochrome c release ratio amounted to 1.2. Moreover, in [9], the inhibition of aggregation came to 91.6%. The glutamate uptake change in test [10] is -17.4%. In [11], the inclusion score came to 2. For the same compound, the aggregation suppression score in test [12] was 1.25. The survival in [13] is 2.83 (inactive). Moreover, the parasite load remaining in test [14] was 98.8% (inactive) and 137% (inactive). Moreover, the viability in test [14] was 99.5% and 99.4%. For the same compound, the red/green cell ratio (normalised) in test [2] is 0.98 (inactive). For the same compound, the normalised cell number turned out to be 1.12 in test [2] (setting [20]) and 1.1 in [2] (setting [21]). In test [3], the activity remaining is 116% (inactive). The fold change in test [15] (stronger effect = lower value) is 0.964 (inactive); in test [15] (setting [22]), 1.14. Moreover, the cell count in test [15] (setting [23]) worked out at 8700; in test [15] (setting [24]), 9020. The z-score in test [16] (MELAS cybrid survival, CellTiter-Glo 48 h, stronger effect = higher value) is -0.637 (inactive); in [16] (Rieske KO mouse fibroblast survival, CellTiter-Glo 72 h), -0.323. Also, the luciferase signal in test [17] was 84 AU (inactive).
What is called remaining activity is the signal under treatment as a percentage of the control signal. As for `NCCc1c[nH]c2ccccc12`, the inhibition was 21.6% in test [5] and -12.7% (inactive) in test [1]. The score in test [6] is 1.14. The compound further had a rescue above control in test [7] of -4.06. In test [8], the cytochrome c release ratio came out at 0.68. In addition, the inhibition of aggregation in test [9] was determined as 21.6%. Moreover, the glutamate uptake change in [10] was determined as 6.97%. Also, the inclusion score in test [11] is 2. In test [12], the aggregation suppression score amounted to 1.32. The parasite load remaining in [14] was 148% (inactive). Also, in test [14], the viability was determined as 88.3%. Moreover, in test [2], the red/green cell ratio (normalised) is 1.06 (inactive). Further, the normalised cell number stood at 0.86 in [2] (setting [20]) and 0.92 in test [2] (setting [21]). For the same compound, the activity remaining in test [3] is 113% (inactive). In [18], the remaining activity is 89.5% (inactive). The fold change is 1.02 (inactive) in test [15] (stronger effect = lower value) and 1.42 in [15] (setting [22]). Besides, the cell count is 9290 in [15] (setting [23]) and 9110 in [15] (setting [24]). Moreover, in [17], the luciferase signal is 44 AU (inactive). Further, in test [19], the z-score was 0.19 (inactive).
In the case of `CC(C)c1ccc2c(c1O)CC[C@H]1C3=C(CC[C@]21C)C(=O)OC3`, the inhibition in [1] was -50.6% (inactive). The red/green cell ratio (normalised) in test [2] was 0.95 (inactive). Besides, the normalised cell number was determined as 1.07 in test [2] (setting [20]) and 1.02 in [2] (setting [21]). Also, the activity remaining in test [3] is 90.4% (inactive). Also, the luciferase signal in [17] was 64 AU (inactive).
